# Measurements: PubChem BioAssay (NCATS)
# Results filed as inconclusive are left out. A call without a number means that no potency is given here. Activity calls are given as the source filed them. The call rests on the fitted dose curve; in most records, active means well fitted curve in the direction sought with a large enough effect; inconclusive means small, poorly fitted or top-dose-only effect, or another doubt; inactive means no such curve, though single readings can be large; an effect the other way counts as inactive or inconclusive.
# Legend:
# [1] = target: Aldehyde dehydrogenase, mitochondrial (Homo sapiens) (UniProt P05091); assay: qHTS for Inhibitors of the Aldehyde Dehydrogenase Family (ALDH2) Primary screen (AID 2061308); further: nearly all actives have a fitted effect of over 55% in size
# [2] = target: Retinaldehyde dehydrogenase 3 (Homo sapiens) (UniProt P47895); assay: qHTS for Inhibitors of the Aldehyde Dehydrogenase Family (ALDH1A3) Primary screen (AID 2061315)
SMILES,Potency [1],Potency [2]
O=C(O)c1cc(F)c(S(=O)(=O)N2CCN(S(=O)(=O)c3ccc4c(c3)OCCO4)CC2)cc1F,inactive,inactive
N#Cc1nc(Nc2ccc(C(F)(F)F)cc2)nc(NC2CCCC2)n1,inactive,inactive
Cc1cc(N[S+](=O)([O-])c2cc3c(cc2F)NC(=O)CC3)ccc1Br,inactive,inactive
O=S(=O)(c1cccc(C(F)(F)F)c1)N1CCN(S(=O)(=O)c2ccc3c(c2)OCCO3)CC1,inactive,inactive
Cc1ccc(S(=O)(=O)NCCC(=O)Nc2nc(-c3ccccc3)cs2)cc1,inactive,inactive
CCc1ccccc1-c1nc(NCc2ccc(-c3cccnc3)cc2)c2ccccc2n1,inactive,inactive
Fc1ccc(-c2ccc(Nc3nc(-c4ccncc4)nc4ccccc34)cc2F)cc1,inactive,inactive
CCOC(=O)C1CCC(C(=O)Nc2ccc([S+](=O)([O-])Nc3nccs3)cc2)CC1 (configuration not stated),inactive,inactive
O=C(OCc1ccccc1)N1CCN(C(=O)[C@H](Cc2ccc(O[S+](=O)([O-])c3cccc4cnccc34)cc2)N[S+](=O)([O-])c2cccc3cnccc23)CC1,inactive,inactive
COc1ccc(C2Nc3ccccc3C(=O)N2Cc2ccccn2)cc1COc1c(C)cccc1C (configuration not stated),inactive,inactive
FC(F)(F)c1ccc(-c2nc(NCc3ccc(-c4cccnc4)cc3)c3ccccc3n2)cc1,inactive,inactive
